PPC-1+TRAIL kill: compounds killing PPC-1 cancer cells with TRAIL present, primary screen, TRAIL potentiator project, ATPLite luminescence, uHTS; PPC-1 cells + TRAIL, ATPLite viability luminescence; cell killing (% activity), % at 4 µM or 5 µM; 220,000 tested, 0.41% active;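 active = cell killing above 50% in the first pass at 4 µM, then a duplicate retest at 5 µM averaging 50% or more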;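 also: plate controls were cells with TRAIL plus DMSO for no effect and medium-only wells lacking cells for full effect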
HSP90 inh: HSP90 inhibitors, primary screen, cell lysate, luminescence; 290,000 tested, 0.91% active; inhibition, % at 5.6 µM; Rabbit reticulocyte lysate, luciferase refolding luminescence, 3 h; Heat shock protein HSP 90 (rabbit reticulocyte lysate; luciferase refolding);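 active = inhibition above the screen-wide mean plus 3 SD, computed separately per campaign, cut at about 16% in these data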;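 also: 0% = DMSO wells and 100% = 60 µM geldanamycin wells; inhibitors lower the luminescence because luciferase stays unfolded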
TROY signal inh: inhibitors of TROY-driven NF-kB signaling, primary screen, Q293 LMP1-TROYcd cells, NF-kB luciferase, uHTS; Q293 LMP1-TROYcd NF-kB luciferase reporter, 4 h; inhibition, % at 10 µM; 360,000 tested, 0.98% active;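 active = compounds whose plate-normalised and pattern-corrected inhibition of the luciferase reporter signal at the single screening dose is 50% or more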
C8 TRAIL sens: viability loss with TRAIL in NB7+C8 cells, primary screen, TRAIL sensitizer project, cell-based, ATPlite luminescence; 360,000 tested, 1% active; inhibition (viability loss, TRAIL sensitization), % at 10 µM;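 active = compounds causing at least 50% loss of cell viability in the single-dose screen, relative to plate controls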
Platelet DG rel: inhibitors of platelet dense granule secretion, primary screen, cell-based, MLPCN, human platelets | AID 1663, 2009 | inhibition, %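 (compounds screened at 7.5 µM in platelet-rich plasma)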 | 300,000 tested, 0.22% active | human platelet-rich plasma, SFLLRN dense granule ATP release, luminescence;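 active = mean replicate score, as percent of positive control, at or above 50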
TWEAK Fn14 block: inhibitors of TWEAK-Fn14 signaling, primary screen, luciferase reporter cells, uHTS | TWEAK-stimulated Fn14 reporter cells, luciferase luminescence, 8 h | inhibition, % at 10 µM | 360,000 tested, 2% active; in the data active = inhibition above about 50%
PPC-1 tox: cytotoxicity in PPC-1 cells, confirmation, cytotoxicity control for TRAIL apoptosis potentiator project, cell-based, ATP content luminescence; PPC-1 viability, ATPlite luminescence, overnight; cytotoxicity, % at 5 µM; 1,200 tested, 50% active; shares compounds with PPC-1+TRAIL kill;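 active = reconfirmed compounds whose average cytotoxicity reaches 50% or more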;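 also: 0% = DMSO-treated cells and 100% = wells holding medium but no cells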
An asterisk follows results filed as active; · = not tested or not shown. Shown are actives, neighbours in structure and some others; about 3.5% of the full set was active somewhere.

SMILES | PPC-1+TRAIL kill | HSP90 inh | TROY signal inh | C8 TRAIL sens | Platelet DG rel | TWEAK Fn14 block | PPC-1 tox
CN(C)c1nc(Nc2ccccc2)nc(N(C)C)n1 | 18.7 | -0.1 | -42.8 | -12.1 | 2.1 | -11.4 | ·
COc1ccc([C@H]2C[C@H](O)[C@@H](n3cc(C4CC4)nn3)CN2C(=O)C2CCCCC2)cc1 | · | · | -4.3 | -11.4 | · | 6.5 | ·
O=[N+]([O-])c1cc(S(=O)(=O)NCCCN2CCOCC2)ccc1Cl | 15.9 | -3.8 | -20.3 | -15.1 | 0.5 | 20.3 | ·
CCS/C(N)=N/N=C/c1cc(C)ccc1O | 62.2* | 3.2 | -64.9 | 72.2* | 17.6 | 9.3 | 63.5*
N/C(=N\OC(=O)c1ccc(Cl)cc1[N+](=O)[O-])c1ccccn1 | · | 8.6 | -2.3 | 31.5 | 12.5 | -39.1 | ·
Cc1ccc(N/C(N)=N/c2nc(C)cc(N3CCCCC3)n2)c(C)c1 | 20.4 | -0.6 | 61.4* | 39.7 | -3.6 | 5.4 | 21.6
O=C(Nc1ccc(F)cc1F)c1cncc(Br)c1 | 22.2 | -0.4 | -10.6 | -4.2 | -0.7 | 10.4 | ·
CN(C)c1ccc(C=NNC(=O)c2cccnc2)cc1 | · | · | -32.2 | 15.5 | · | -2.7 | ·
O=C(C1CCN(c2ncnc3c2nc2n3CCCCC2)CC1)N1CCCCC1 | · | 1.6 | -7.4 | 6.1 | -3.1 | -12.1 | ·
CC(C)[C@H](CO)N(Cc1cccc(F)c1)c1nc(Nc2cccc(Cl)c2)c2ncn(C(C)C)c2n1 | 12.0 | · | 12.8 | 12.0 | -1.4 | 20.3 | ·
CSc1nc(C(=O)N2CCCC(N3CCN(c4ccccc4C)CC3)C2)cs1 (stereo not drawn) | · | -1.6 | 1.9 | -9.9 | -6.3 | -6.2 | ·
CC1=NN(c2nc3ccccc3[nH]2)C(=O)/C1=C/N(C)C | 79.2* | 7.7 | 4.5 | 88.0* | · | 31.1 | 79.0*
O=C(Nc1ccc(-c2cn3ccsc3n2)cc1)C1CCCC1 | 72.6* | 1.5 | -44.0 | 78.9* | 4.0 | -0.3 | 73.3*
O=C(N=Nc1c(O)[nH]c2ccccc12)c1ccc2c(c1)OCO2 | 91.5* | -2.1 | -24.9 | 90.8* | 10.9 | 26.7 | 90.9*
CCOc1cccc(C(=O)Nc2ccccc2OC(F)F)c1 | 8.7 | -1.5 | -23.2 | 10.0 | -1.6 | -12.9 | 13.4
Cc1ccc(NS(=O)(=O)c2ccc(-c3csc(C)n3)s2)c(C)c1 | 3.0 | -2.8 | 9.9 | 13.0 | -0.9 | -14.0 | ·
CCOc1ccc(Nc2nc(N)nc(CCl)n2)cc1 | 95.1* | 9.5 | -49.1 | 91.7* | 21.6 | 17.6 | 93.3*
CCN(CC(=O)NCc1ccc(F)cc1)C(=O)C1CCN(C(=O)Nc2ccccc2)CC1 | 7.3 | 2.3 | -37.1 | -8.3 | 3.2 | -11.7 | 7.2
O=C(Nc1ccc(-c2cn3ccsc3n2)cc1)C1CC1 | 61.3* | 0.7 | -70.0 | 68.8* | · | 5.2 | 64.3*
Cc1ccc(NS(=O)(=O)c2cc(NC(=O)C(C)Oc3ccccc3)ccc2C)c(C)c1 (stereo not drawn) | -0.2 | -4.4 | 23.2 | 6.7 | 1.4 | 11.4 | ·
CCOc1ccccc1NC(=O)/C(C#N)=C/c1c(C)nn(-c2ccc(F)cc2)c1Cl | -7.1 | -1.1 | 4.8 | -3.7 | -7.7 | -39.7 | ·
NS(=O)(=O)c1ccc(CCNC(=O)c2ccncc2)cc1 | · | 1.7 | -6.6 | 5.7 | -20.0 | 18.0 | ·
C=CCNC(=S)N/N=C(\C)c1ccccn1 | 33.0 | 8.4 | -42.5 | -7.4 | -0.6 | 108.4* | 41.2
CN(C)c1ccc(NC2=C(Cl)C(=O)c3ccccc3C2=O)cc1 | 35.1 | 0.7 | 42.5 | 70.3* | 5.7 | 102.0* | 40.1
CCOc1ccc(-n2c(SC)nc3c(c2=O)SCC3)cc1 | -9.9 | 7.7 | 5.9 | 21.3 | 1.9 | 5.3 | -12.2
Cc1ccc(N=Nc2cc(C)ccc2O)c(C)c1 | · | 0.1 | -47.2 | -11.5 | 5.4 | -36.8 | ·
COc1ccc2oc(C(=O)Nc3nc4ccccc4[nH]3)c(C)c2c1 | 58.6* | 5.0 | 43.4 | 69.1* | 17.1 | 38.2 | 54.2*
COc1ccc(C(=O)Nc2ccccc2C(=O)N/N=C/c2ccccn2)cc1OC | 75.5* | 4.2 | -72.2 | 84.6* | 55.8* | -43.8 | 75.2*
